PubChem BioAssay (NCATS)
Records with an inconclusive call do not appear. Active and inactive are the calls of the source. Calls follow the shape of the dose curve; as a rule, active = well fitted curve in the direction sought with a large enough effect; inconclusive = small, poorly fitted or top-dose-only effect, or another doubt; inactive = no such curve, though single readings can be large; an effect the other way counts as inactive or inconclusive.

Key:
[1] = biological target: Phospholipid hydroperoxide glutathione peroxidase GPX4 (Homo sapiens) (UniProt P36969); assay: Primary qHTS Assay for Inhibitors of Recombinant Selenoprotein Glutathione Peroxidase 4 (GPX4) (AID 1845192); also: nearly all actives have a fitted effect of over 65% in size
Phospholipid hydroperoxide glutathione peroxidase GPX4 (Homo sapiens), sequence (P36969 whole entry, looked up): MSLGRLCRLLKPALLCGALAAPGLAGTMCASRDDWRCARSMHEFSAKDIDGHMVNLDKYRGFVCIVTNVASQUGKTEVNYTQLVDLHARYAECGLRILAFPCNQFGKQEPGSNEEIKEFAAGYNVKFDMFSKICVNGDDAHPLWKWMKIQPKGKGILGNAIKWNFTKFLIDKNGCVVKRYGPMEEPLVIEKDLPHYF
Outline: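 qHTS, GR-coupled: GPX4 200 nM + cpd 30 min RT → GSH 1 mM, NADPH 0.5 mM, GR 100 nM → CHP 0.5 mM start; fluor 340/450 at t0 and t15 min; no-enzyme wells as control.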

[2] = biological target: Luciferin 4-monooxygenase (Photinus pyralis) (UniProt P08659); assay: Primary firefly luciferase (FLuc) qHTS assay for identification of artifact compounds. (AID 1845220); also: nearly all actives have a fitted effect of over 60% in size; also: potency is read from the fitted curve at half-maximal effect
Outline: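 qHTS, 15 min compound preincubation with substrate (10 uM luciferin, 10 uM ATP) at RT, then 10 nM FLuc; 5 min; luminescence; % inhibition vs no-enzyme/DMSO controls, 4-parameter Hill fit.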

[3] = system: Nanoluciferase (engineered Oplophorus gracilirostris luciferase); assay: Primary Nanoluciferase (NLuc) qHTS assay for identification of artifact compounds. (AID 1845222); also: series mostly up to about 54 µM
Outline: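 Luminescence read-out of secreted NLuc in S16 cell conditioned medium (1:55); compounds tested with 15 min RT preincubation, then Nano-Glo substrate 1:100, 5 min. % inhibition vs no-enzyme and DMSO controls, 4-parameter Hill fit.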

[4] = Primary redox qHTS assay for identification of artifact compounds. (AID 1845223);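 also: 0% = DMSO and 100% = reference compound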
Outline: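 Redox-cycling detection via DTT (250 uM final) oxidation coupled to Amplex Red (25 uM)/HRP (250 mU/mL) in HBSS. 15 min preincubation plus 30 min after DTT, room temperature. Ex/Em 525/598 nm; 4-parameter Hill fit against DMSO and 10 uM DA3003.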

[5] = biological target: Cytochrome P450 3A4 (Homo sapiens) (UniProt P08684); assay: qHTS for inhibitors of CYP3A4 against the NCATS DSHEA and TCM libraries (AID 1919971);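 also: % is scaled to controls: 0 for no effect and ±100 for the full control effect; inhibition lowers luminescence from luciferin made by CYP3A4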
Cytochrome P450 3A4 (Homo sapiens), sequence (P08684 whole entry, looked up, canonical isoform): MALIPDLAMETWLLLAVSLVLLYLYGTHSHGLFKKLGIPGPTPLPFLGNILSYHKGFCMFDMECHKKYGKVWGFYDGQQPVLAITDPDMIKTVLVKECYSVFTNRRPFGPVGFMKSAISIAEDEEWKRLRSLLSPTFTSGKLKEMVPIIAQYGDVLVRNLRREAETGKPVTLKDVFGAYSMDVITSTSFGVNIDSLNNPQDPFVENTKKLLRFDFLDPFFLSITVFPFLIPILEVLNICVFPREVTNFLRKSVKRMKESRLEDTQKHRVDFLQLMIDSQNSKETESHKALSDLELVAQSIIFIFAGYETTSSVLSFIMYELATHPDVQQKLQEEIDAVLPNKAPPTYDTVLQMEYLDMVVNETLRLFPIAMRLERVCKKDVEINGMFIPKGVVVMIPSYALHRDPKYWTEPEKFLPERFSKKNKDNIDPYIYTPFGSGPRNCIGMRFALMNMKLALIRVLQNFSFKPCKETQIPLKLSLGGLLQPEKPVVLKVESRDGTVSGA
Outline: (§1)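 Concentration-response screening with isoform-matched pro-luciferin substrates. The CYP reaction was initiated by NADPH regenerating solution and ran 30-45 min in darkness at room temperature.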

[6] = biological target: Cytochrome P450 2D6 (Homo sapiens) (UniProt P10635); assay: qHTS for inhibitors of CYP2D6 against the NCATS DSHEA and TCM libraries (AID 1919972); also: % is scaled to controls: 0 for no effect and ±100 for the full control effect
Cytochrome P450 2D6 (Homo sapiens), sequence (P10635 whole entry, looked up): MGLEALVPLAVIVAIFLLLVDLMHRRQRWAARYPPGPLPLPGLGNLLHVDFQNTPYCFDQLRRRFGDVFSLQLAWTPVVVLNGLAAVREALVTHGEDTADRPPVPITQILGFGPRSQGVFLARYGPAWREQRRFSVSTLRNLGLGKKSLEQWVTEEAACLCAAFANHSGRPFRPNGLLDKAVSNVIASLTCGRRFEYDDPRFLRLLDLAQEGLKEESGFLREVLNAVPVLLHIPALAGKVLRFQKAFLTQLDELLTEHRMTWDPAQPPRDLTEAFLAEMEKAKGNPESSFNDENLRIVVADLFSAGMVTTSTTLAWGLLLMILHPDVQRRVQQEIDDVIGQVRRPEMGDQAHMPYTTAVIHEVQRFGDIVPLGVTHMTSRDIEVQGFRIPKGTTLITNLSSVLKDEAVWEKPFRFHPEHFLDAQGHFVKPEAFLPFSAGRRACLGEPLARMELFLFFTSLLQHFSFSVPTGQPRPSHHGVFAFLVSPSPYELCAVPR
Outline: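 CYP2D6 enzyme with pro-luciferin substrate in manufacturer buffer (typically 100 mM KPO4), preincubated 15 min RT with substances (most at 19.5 nM upward); NADPH regeneration system (1x) started 30–45 min RT reaction; P450-Glo luminescence read after 30 min; quinidine as intraplate control.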

[7] = biological target: Cytochrome P450 2C19 (Homo sapiens) (UniProt P33261); assay: qHTS for inhibitors of CYP2C19 against the NCATS DSHEA and TCM libraries (AID 1919974);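 also: luminescence from luciferin released by CYP2C19 oxidation of a pro-luciferin substrate; % is scaled to controls: 0 for no effect and ±100 for the full control effect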
Cytochrome P450 2C19 (Homo sapiens), sequence (P33261 whole entry, looked up): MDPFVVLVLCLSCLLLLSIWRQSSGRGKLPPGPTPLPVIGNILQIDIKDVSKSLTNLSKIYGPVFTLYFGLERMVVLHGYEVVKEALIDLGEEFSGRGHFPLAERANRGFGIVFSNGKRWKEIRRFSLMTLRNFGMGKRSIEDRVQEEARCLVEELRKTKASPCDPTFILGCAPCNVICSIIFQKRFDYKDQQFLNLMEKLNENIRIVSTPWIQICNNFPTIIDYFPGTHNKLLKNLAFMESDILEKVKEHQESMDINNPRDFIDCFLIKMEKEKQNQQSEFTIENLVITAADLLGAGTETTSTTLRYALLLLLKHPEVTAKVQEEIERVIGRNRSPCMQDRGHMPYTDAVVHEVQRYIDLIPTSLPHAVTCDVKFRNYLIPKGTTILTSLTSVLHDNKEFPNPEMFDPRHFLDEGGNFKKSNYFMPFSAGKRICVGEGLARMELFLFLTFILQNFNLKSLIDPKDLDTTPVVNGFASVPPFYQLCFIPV
Outline: as §1

[8] = KB-3-1 P-gp reporter qHTS against the NCATS DSHEA and TCM libraries (AID 1919975); also: 0% is about no effect
Outline: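 Cell viability by CellTiter-Glo luminescence following ~72 h compound exposure (concentration-response). Uses parental, non-P-gp-overexpressing KB-3-1 line, 500 cells/well in DMEM/10% FBS, attached ~4 h before dosing.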

[9] = Primary fluorescence-based thiol-reactive (MSTI) qHTS assay for identification of artifact compounds. (AID 1845221); also: nearly all actives have a fitted effect of over 65% in size; also: potency is read from the fitted curve at half-maximal effect
Outline: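 qHTS titration of compound; 4 uM MSTI, PBS pH 7.4, 2% DMSO; 1 h RT, dark; fluorescence 525/598 nm; normalized to Acetyl-MSTI and MSTI; 4-parameter Hill fit.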

C=CCC1=C[C@]2(OC)[C@H](C)[C@@H](c3ccc(O)c(OC)c3)O[C@]2(OC)CC1=O
inactive: Potency [1] | Potency [2] | Potency [3] | Potency [4]

CC(=O)C=C=C1C(C)(C)CC(O[C@@H]2O[C@H](CO)[C@@H](O)[C@H](O)[C@H]2O)CC1(C)O (some centres undefined)
inactive: Potency [1] | Potency [2] | Potency [3] | Potency [4]

Cc1cccc(C)c1-n1c(=O)c2cnc(Nc3ccc(N4CCN(C)CC4)cc3)nc2n2c3ccccc3nc12
inactive: Potency [1] | Potency [2] | Potency [3] | Potency [4]

O=S(=O)(Nc1ccccn1)c1ccc(N=Cc2c(O)[nH]c3ccc4ncsc4c23)cc1
inactive: outcome [1] inactive [at 9.73 µM] | outcome [2] inactive [at 11.6 µM] | activity, negative = inhibition [3] -7.47% [at 11.6 µM] | redox activity (% of DA3003) [4] -4.81% [at 11.5 µM]

O=S(=O)(c1ccc(S(=O)(=O)n2cnc3ccccc32)cc1)N1CCCCCC1
inactive: Potency [1] | Potency [2] | Potency [3] | Potency [4]

CC1CC(O)/C=C/C(O)C(O)CC(=O)Cc2c(Cl)c(O)cc(O)c2C(=O)O1 (centres undefined)
inactive: Potency [1] | Potency [2] | Potency [3] | Potency [4]

C[C@@H]1[C@H]2[C@H](O[C@@H]3O[C@H](CO)[C@@H](O)[C@H](O)[C@H]3O)OC=C(C(=O)O)[C@H]2C[C@@H]1O
inactive: Potency [1] | Potency [2] | Potency [3] | Potency [4]

C=CC(C)(C)c1[nH]c2cc3c(cc2c1CC1NC(=O)C2CCCN2C1=O)C=CC(C)(C)O3 (centres undefined)
inactive: Potency [1] | Potency [2] | Potency [3] | Potency [4]

CC(C)=CCC/C(C)=C/CCC1(C)Oc2c(c(O)cc3c2CN(C(CCC(=O)O)C(=O)O)C3=O)CC1O (centres undefined)
inactive: Potency [1] | Potency [2] | Potency [3] | Potency [4]

NCCCNc1ccc(Nc2nccc(Nc3cc(C4CC4)[nH]n3)n2)cc1
inactive: Potency [1] | Potency [2] | Potency [3] | Potency [4]

c1ccc(N2CCN(CCc3nn[nH]n3)CC2)cc1
inactive: Potency [1] | Potency [2] | Potency [3] | Potency [4]

CC1=CC(=O)CC(C)(C)[C@@]1(O)CC[C@@H](C)O[C@@H]1O[C@H](CO)[C@@H](O)[C@H](O)[C@H]1O
inactive: Potency [1] | Potency [2] | Potency [3] | Potency [4]

Nc1nc2c(c(N3CCNCC3)n1)CCC1=C2[C@@H]2CCCC[C@@H]2O1
inactive: Potency [1] | Potency [2] | Potency [3] | Potency [4]

CCCCc1nc2cc(/C=C/C(=O)NO)ccc2n1CCN(CC)CC
inactive: Potency [1] | Potency [2] | Potency [3] | Potency [4]

Nc1ccc(-c2cccc3c(=O)cc(N4CCOCC4)oc23)cc1
inactive: Potency [1] | Potency [2] | Potency [3] | Potency [4]

CN1CCN(Cc2ccc(-c3cnc4[nH]cc(-c5ccc6[nH]ccc6c5)c4c3)cc2)CC1
active: Potency [2] 6.75 µM
inactive: Potency [1] | Potency [3] | Potency [4]

O=C1N=C(N2CCOCC2)CN1c1ccc(Cl)cc1
inactive: Potency [1] | Potency [2] | Potency [3] | Potency [4]

CC1CC[C@]2(C(=O)O)CC[C@]3(C(=O)O)C(=CCC4[C@@]5(C)CC[C@H](OC6OC(C)C(O)C(OC7OC(CO)C(O)C(O)C7O)C6O)C(C)(C)C5CC[C@]43C)C2C1C (some centres undefined)
inactive: outcome [5] | outcome [6] | Potency [7] | outcome [8]

c1ccc(-c2csc(N3CCOCC3)n2)cc1
inactive: Potency [1] | Potency [3] | Potency [4]

OC/C=C/c1ccc(O[C@@H]2O[C@H](CO)[C@@H](O)[C@H](O)[C@H]2O)cc1
inactive: Potency [1] | Potency [3] | Potency [4]

COc1c2c(c(C)c3c1C(=O)OC3)O[C@@]1(C)CCC3(C(C)(C)O)OC(=O)CC[C@]3(C)[C@H]1C2 (some centres undefined)
inactive: Potency [1] | Potency [9] | Potency [3] | Potency [4]

CC1COC(Nc2ccc3ncnc(Nc4ccc(OCc5nccs5)c(Cl)c4)c3c2)=N1 (centres undefined)
inactive: Potency [1] | Potency [9] | Potency [4]

C=C(CO[C@@H]1O[C@H](CO[C@@H]2OC[C@](O)(CO)[C@H]2O)[C@@H](O)[C@H](O)[C@H]1O)C1Cc2cc(C(C)=O)ccc2O1 (some centres undefined)
active: Potency [9] 5.19 µM
inactive: Potency [1] | Potency [4]

Cc1ccc(F)cc1C(=O)Nc1ccc(C(=O)N2Cc3cccn3Cc3ccccc32)c(Cl)c1
inactive: Potency [1] | Potency [9] | Potency [3] | Potency [4]

CC(C)(O)c1ccc2c(c1)C(O)C[C@H]1[C@](C)(C(=O)O)CCC[C@]21C (some centres undefined)
inactive: Potency [1] | Potency [3] | Potency [4]

CCOc1cc(C(=O)N2CCC(N3CCN(C)CC3)CC2)ccc1Nc1ncc2c(n1)N(C1CCCC1)c1ccccc1C(=O)N2C
inactive: Potency [1] | Potency [9] | Potency [3] | Potency [4]
